S2 tox: viability counter-screen for ATXN expression inhibitors. S2 cells (HEK-293 line with an ATXN2-luciferase reporter) viability, CellTiter-Fluor protease fluorescence, 24 h. 400,000 tested, 0.49% active. Potency, µM (top dose mostly 56.7 µM), hits mostly cytotoxic; note: nearly all actives have a fitted effect of over 40% in size
ATXN2 expr inh: ATXN2 expression inhibition. HEK-293 ATXN2-luciferase reporter, luminescence, 24 h. Potency, µM (series often up to 57 µM), without a hit: at the top dose activity change, negative = inhibition, actives largely listed as inhibitors. 360,000 tested, 0.72% active. AID 1745845; note: % is set by controls: 0 for no effect and ±100 for the full control effect; nearly all actives have a fitted effect of over 55% in size
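ATXN2-luciferase reporter cells (luciferase flanked by upstream and downstream ATXN2 gene portions) were treated 24 h at 37 °C with compounds at up to 57 uM. SteadyGlo luminescence gave expression; GF-AFC fluorescence gave viability.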
HepG2 viability: kills HepG2 cells in TGF-b inhibitor counter-screen | Potency, µM (titrated, usually from 46.1 µM), for the others: at the top dose activity change, negative = cytotoxicity, hits mostly cytotoxic | 410,000 tested, 0.76% active | AID 588856 | HepG2 CAGA-GFP viability, ATP luminescence, 18 h
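CellTiter-Glo luminescence gave cytotoxicity after 18 hours at 37 degrees C. The cells were HepG2 CAGA-GFP in 1% FBS DMEM, stimulated with 500 pg/mL TGF-beta after compound addition. %Activity was normalised to no-cell wells (complete cell-killing) and DMSO (no toxicity), and curves were fitted and classified.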
Anesthetic bind: binds horse apoferritin like a general anesthetic; P02791; apoferritin/1-aminoanthracene competitive binding, fluorescence; 350,000 tested, 0.074% active; AID 485281; Potency, µM (doses to about 77.5 µM), for the others: top-dose activity change, negative = displacement, actives largely listed as inhibitors; note: % is set by controls: 0 for no effect and ±100 for the full control effect; nearly all actives have a fitted effect of over 20% in size
Target sequence (P02791 2-175 limits assumed): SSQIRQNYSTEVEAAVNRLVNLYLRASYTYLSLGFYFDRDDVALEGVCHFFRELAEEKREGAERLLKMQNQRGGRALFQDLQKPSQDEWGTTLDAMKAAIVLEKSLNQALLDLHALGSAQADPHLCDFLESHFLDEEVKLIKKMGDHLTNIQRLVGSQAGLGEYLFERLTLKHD
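Steps: apoferritin (10 uM) was premixed with half-saturated 1-AMA in PBS, compounds were pin-transferred, plates stood 10 min at room temperature, fluorescence was read at 380/535 nm, and curves were fitted with a Hill equation.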
TGFb inhibitor: blocks TGF-b signaling; HepG2 CAGA-GFP TGF-b/SMAD3 reporter, GFP fluorescence, 18 h; TGF-beta stimulated, 500 pg/mL final; 410,000 tested, 1.2% active; Potency, µM (doses to about 46.1 µM), for the others: at the highest dose activity, negative = inhibition, most hits filed as inhibitors; note: % is set by controls: 0 for no effect and ±100 for the full control effect; nearly all actives have a fitted effect of over 65% in size
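HEPG2 CAGA-GFP reporter cells (1000/well, DMEM with 1% FBS) received compounds, then recombinant TGF-beta at 500 pg/mL final for 18 hours at 37 degrees C. Per-cell GFP summed per well was normalised to unstimulated and stimulated DMSO controls before curve fitting.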
Numbers without * were called inactive; i = inactive; ? = inconclusive; . = no result shown; ! = not active in a repeat; [ ] = remark or other dose. Sampled rows, rich in hits. Any-hit rate of the full collection: about 2.4%. Calls come from the whole dose curve; as a rule, active = well fitted curve in the direction sought with a large enough effect; inconclusive = small, poorly fitted or top-dose-only effect, or another doubt; inactive = no such curve, though single readings can be large; an effect the other way counts as inactive or inconclusive. Potency is the fitted concentration of half-maximal effect.

SMILES	S2 tox	ATXN2 expr inh	HepG2 viability	Anesthetic bind	TGFb inhibitor
CCOc1ccccc1NC(=O)NCc1ccc2c(c1)CCN2C(=O)c1ccccc1	.	.	-16.7%	15.1%	?
COc1cc2c3cc1Oc1cc(ccc1O)C[C@@H]1c4c(cc(OC)c(O)c4Oc4ccc(cc4)C[C@H]3N(C)CC2)CCN1C	3.98µM*	?	-5.4%	3.3%	0.8%
CC(=O)N1CC[N+](C)(C)CC1	.	.	.	2.7%	.
Cc1ccc(-c2nc3c(=O)n(C)c(=O)nc-3n(C)n2)cc1	.	.	1µM*	.	0.794µM*
C[C@]12CC[C@H]3[C@@H](CC[C@]4(O)C[C@@H](O)CC[C@]34C=O)[C@@]1(O)CC[C@@H]2C1=CC(=O)OC1	?	0.316µM*	-65.3%	.	7.08µM*
Cc1cc(OC(=O)N(C)C)nn1C(=O)N(C)C	.	.	.	5.4%	.
O=C(Nc1ccc(OC(F)(F)F)cc1)Oc1ccccc1N1CCOCC1	i	-24.6%	-64.8%	-9.3%	?
COC1=C(C)C(=O)c2c(c(COC(N)=O)c3n2C[C@@H]2[C@@H]3N2C)C1=O (stereo partly specified)	.	.	7.08µM*	.	4.47µM*
CCC(C(=O)Nc1ccccc1C(=O)OC)n1nc(C)c2c(C)n(-c3ccc(C)cc3)nc2c1=O (stereo unspecified)	.	.	-15.4%	-6.8%	11.2µM*
O=C(CCl)c1ccc(Cl)cc1Cl	11.2µM*!	?	.	.	.
c1ccc(-c2nn(-c3ccccc3)[n+](-c3ccccc3)n2)cc1	?	?	-51.6%	.	10µM*
CCCCCCCCCCCCCCCC[N+](C)(C)C	?	31.6µM*!	-105.7%	?	?
C[C@H]1O[C@@H](OC2CC[C@]3(C=O)[C@H]4CC[C@]5(C)[C@@H](C6=CC(=O)OC6)CC[C@]5(O)[C@@H]4CC[C@]3(O)C2)CC2OC(C)(C)OC21 (stereo partly specified)	?	.	-57.1%	1.0%	2µM*
O=C1NC2C(=CC(O)C(O)C2O)c2cc3c(cc21)OCO3 (stereo unspecified)	?	0.947µM*	-3.6%	.	?
O=C1C(Cl)=C(Cl)C(=O)C(Cl)=C1Cl	.	.	.	-17.0%	.
C=C(C)[C@H]1[C@H]2OC(=O)[C@@H]1[C@]1(O)C[C@H]3O[C@]34C(=O)O[C@H]2[C@@]14C	i	.	.	-0.6%[29.3 µM]	.
CC1Sc2c(C(=O)O)c(=O)c3cc(F)c(N4CCNCC4)cc3n21 (stereo unspecified)	i	6.0%	.	.	.
O=c1c(C2CC(c3ccc(-c4ccc(Br)cc4)cc3)Cc3ccccc32)c(O)sc2ccccc12 (stereo unspecified)	i	?	.	.	.
CC(=O)O[C@H]1CC[C@]2(C=O)C3CC[C@]4(C)[C@@H](C5=CC(=O)OC5)CC[C@]4(O)C3CC[C@]2(O)C1 (stereo partly specified)	.	.	-34.4%	6.4%	11.2µM*
COc1ccc2cc1Oc1ccc(cc1)C[C@H]1c3cc(c(OC)cc3CCN1C)Oc1c(OC)c(OC)cc3c1[C@H](C2)N(C)CC3	25.1µM*	?	-60.2%	-13.7%	?
O=C1NCN(c2ccccc2)C12CCN(C(c1cccc3ccccc13)c1nnnn1Cc1ccccc1)CC2 (stereo unspecified)	.	-38.8%	-8.0%	.	?
Fc1ccc(CNCCc2ccc3c(c2)OCO3)cc1	.	.	-32.6%	-3.3%	-7.2%
COc1cc2c(cc1O)C[C@H]1c3c(cc(O)c(OC)c3-2)CCN1C	?	0.1%	2.4%	-2.4%[29.3 µM]	30.2%
COc1cc2c3cc1Oc1c(OC)c(OC)cc4c1[C@H](Cc1ccc(cc1)Oc1cc(ccc1O)C[C@H]3N(C)CC2)N(C)CC4	14.1µM*	-11.1%	-51.4%	.	?
O=C(Nc1ccc(OC(F)(F)F)cc1)Oc1ccccc1N1CCCCC1	?	.	-102.2%	-3.6%	12.6µM*
SMILES	S2 tox	ATXN2 expr inh	HepG2 viability	Anesthetic bind	TGFb inhibitor
C=CCCC[C@@H]1OC(=O)CNC(=O)C([C@@H](C)CC)NC(=O)[C@@H]2CCCN2C(=O)C([C@@H](C)CC)OC(=O)[C@H](Cc2ccccc2)N(C)C(=O)[C@H](C(C)C)NC(=O)C1(C)C (stereo partly specified)	?	31.6µM*	-31.0%	.	10µM*
C1=C2CCCN[C@H]2[C@@H]2C[C@H]1[C@@H]1CCCCN1C2	.	-15.8%	.	.	.
CC(C)NCC(O)c1ccc([N+](=O)[O-])cc1 (stereo unspecified)	i	-1.8%	.	.	.
CC12CCC3C(CCC4(O)CC(O)CCC34C=O)C1(O)CCC2C1=CC(=O)OC1 (stereo unspecified)	?	1.78µM*	-39.5%	.	?
Cc1c(C=O)c2ccccc2n1Cc1cccc(F)c1	i	-5.9%	-42.1%	-10.6%	1.78µM*
CC1CCCC(C)N1/N=C/c1c[nH]c2ccc(Br)cc12 (stereo unspecified)	i	-36.2%	17.8µM*	?	?
O=[N+]([O-])c1ccc(C(c2ccc([N+](=O)[O-])cc2)c2ccc([N+](=O)[O-])cc2)cc1	?	31.6µM*	-20.6%	.	?
CSCC[C@H](NC(=O)[C@H](CC(C)C)NC(=O)[C@@H](Cc1cnc[nH]1)NC(=O)[C@H](Cc1ccccc1)NC(=O)[C@@H](Cc1ccccc1)NC(=O)[C@@H](N)Cc1ccc(O)cc1)C(N)=O	.	.	.	-2.0%	.
c1ccc2c(CNC3CCCCCC3)c[nH]c2c1	28.2µM*	20µM*	-112.6%	-18.3%	?
COc1ccc(CN2Cc3cnnn3-c3ccccc3C2c2ccccc2)cc1 (stereo unspecified)	i	-22.0%	-1.3%	.	-15.4%
C[C@@H]1O[C@H](O[C@@H]2CC[C@@]3(C=O)[C@H]4CC[C@@]5(C)[C@@H](C6=CC(=O)OC6)CC[C@@]5(O)[C@@H]4CC[C@]3(O)C2)C[C@H](O)[C@@H]1O	.	.	.	35.3%[29.3 µM]	.
CCOc1cccc(CC(=O)NCc2ccc3c(c2)CCN3C(=O)c2cccc(C)c2)c1OCC	28.2µM*	?	-11.7%	51.2%	?
O=[N+]([O-])c1ccc(N2CCOCC2)c2cccnc12	.	.	-1.4%	-11.9%	-14.2%
CCOC(=O)[C@]12Cc3cc(Cl)ccc3[C@H]1N(C)C(=O)c1ccccc12	i	2.2%	.	.	.
C=C1C[C@H]2[C@H]3CCC(=O)[C@@]3(C)CC[C@@H]2[C@@]2(C)C=CC(=O)C=C12	.	-0.9%	.	.	.
COc1cccc(C(c2nnnn2C2CCCC2)N2CCC3(CC2)C(=O)NCN3c2ccccc2)c1OC (stereo unspecified)	.	?	9.5%	.	?
O=C1/C(=C/c2ccccc2)C[C@@]2(O)[C@H]3Cc4ccc(O)c5c4[C@@]2(CCN3CC2CC2)C1O5 (stereo partly specified)	7.08µM*	3.55µM*	10µM*	.	5.62µM*
C[C@H](CO)N1C[C@H](C)[C@H](CN(C)S(=O)(=O)c2ccccc2)Oc2ccc(NC(=O)NC3CCCCC3)cc2CC1=O	?	-13.2%	3.6%	.	-13.7%

Source: PubChem
